# Hits are enriched below; roughly 2.3% of the tested compounds scored in any of these assays.
# Tau FP inhib – inhibitors of human tau fibril formation; P10636; K18 P301L tau heparin fibrillization, Alexa594 FP, 6 h; Potency, µM (top dose mostly 57.7 µM), hits mostly inhibitors; actives 0.39% (n = 280,000); note: nearly all actives have a fitted effect of over 55% in size
# Target sequence (P10636 561-689 P618L limits assumed): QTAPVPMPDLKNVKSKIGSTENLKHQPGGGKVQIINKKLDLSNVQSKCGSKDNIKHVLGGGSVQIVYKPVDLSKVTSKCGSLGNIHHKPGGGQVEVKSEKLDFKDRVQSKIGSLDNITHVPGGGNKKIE
#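 Read-out: fluorescence polarization of Alexa 594-labeled tau (0.24 uM), 555 nm excitation, 632 nm emission. Mixtures held 15 uM unlabeled K18 P301L, compound and 20 uM heparin, pH 7 acetate buffer, incubated 6 hr at 37 C.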
# Tau fluor cs – counter-screen for tau fibril formation inhibitors; tau K18 P301L Alexa594 fluorescence, heparin fibrillization; Potency, µM (series often up to 57.7 µM); actives 0.93% (n = 280,000); AID 1463; note: nearly all actives have a fitted effect of over 55% in size
#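 Human K18 P301L tau (15 uM unlabeled plus 0.24 uM Alexa 594-labeled, final) in 100 mM sodium acetate pH 7 was mixed with compound and 20 uM heparin and incubated 6 hr at 37 C.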
# FBPA coupling cs – coupling enzyme interference in Giardia aldolase counter-screen; coupling enzyme system counterscreen, AmpLite Red fluorescence; activity change, negative = inhibition, % at 58.2 µM, hits read low; actives 0.67% (n = 290,000); in the data active = activity change below about -30%
#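 First, compound is pin-transferred into glyceraldehyde-3-phosphate coupling-enzyme reagent at 57.5 uM final and held 10 min at RT. Next, substrate, coupling system and AmpLite Red are added. After 20 min RT, fluorescence (525/598 nm) is read.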
# Tau fibril ThT – inhibitors of human tau fibril formation, thioflavin T binding | P10636 | recombinant tau K18 P301L (four-repeat tau fragment), heparin-induced fibrillization, ThT fluorescence | Potency, µM (series often up to 57.4 µM), hits mostly inhibitors | actives 2.1% (n = 270,000) | AID 1460; note: nearly all actives have a fitted effect of over 55% in size
#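 In this qHTS, human K18 P301L tau is incubated with compound and heparin for 6 hr at 37 C, and Thioflavin T fluorescence then reports fibril load.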
# USP1-UAF1 inh – USP1/UAF1 (human) deubiquitinase inhibition; O94782; recombinant USP1/UAF1, Ub-Rhodamine cleavage fluorescence; Potency, µM (series often up to 57.1 µM), hits mostly inhibitors; actives 0.23% (n = 390,000); AID 743255; note: nearly all actives have a fitted effect of over 60% in size
#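 USP1/UAF1 complex at 1 nM was preincubated with compound for 15 min at room temperature, then Ub-Rho substrate (150nM final) was added. Fluorescence (480/540 nm) was read kinetically, 6 reads every 60 seconds.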
# Hits are given with their value; n = inactive; u = inconclusive; x = no result given; ! = not active in a repeat; [ ] = remark or other dose. Unless noted, calls come from the whole dose curve; as a rule, active = well fitted curve in the direction sought with a large enough effect; inconclusive = small, poorly fitted or top-dose-only effect, or another doubt; inactive = no such curve, though single readings can be large; an effect the other way counts as inactive or inconclusive.
SMILES,Tau FP inhib,Tau fluor cs,FBPA coupling cs,Tau fibril ThT,USP1-UAF1 inh
O=C(CCNc1ccc(Br)cc1)c1cccc([N+](=O)[O-])c1,u,28µM[quencher],n,u,n
Cc1cc(C(=O)COC(=O)c2ccc(N)c([N+](=O)[O-])c2)c(C)n1-c1ccc2c(c1)OCO2,n,u,n,u,n
CC1(C)NS(=O)(=O)Oc2ccccc21,x,x,n,x,n
O=C(CSCc1cnn(-c2ccccc2)c1-n1cccc1)NCc1ccccc1F,n,n,x,n,n
COc1cccc(Nc2nc(-c3sc(C)nc3C)cs2)c1,x,x,n,x,n
COc1ccc(/C=N/NC(=O)c2ccc(F)cc2)cc1CN1CCc2cc(OC)c(OC)cc2C1C (centres undefined),n,u,n,u,n
CC(=O)Nc1ccc(NC(=O)C(C)OC(=O)c2cc(S(=O)(=O)N(C)C)ccc2N2CCCC2)cc1 (centres undefined),x,x,x,x,n
COc1cc(N=Nc2ccc3ccccc3c2)ccc1O,x,x,n,x,n
C[C@](N)(Cc1ccc(O)c(O)c1)C(=O)O,u,u,-57.6!,u,n
COc1cc(OC)c2c(-c3cccc(-c4ccc(O)cc4)c3)cc(=O)oc2c1,u,22µM[quencher],n,u,n
Cc1cc2c(n1-c1ccc(C(=O)NCCc3ccccc3)cc1)CCC(C)C2 (centres undefined),u,n,x,u,n
COc1ccc(CN2CCNC(=O)C2CC(=O)N2CCCCO2)c(OC)c1 (centres undefined),n,n,n,n,n
CC(/C=C1\SC(=O)N(CC(=O)Nc2cccc(O)c2)C1=O)=C\c1ccccc1,15.8µM,6.31µM[quencher],n,n,n
Cc1ccc2oc(-c3ccccc3C(=O)O)cc(=O)c2c1,n,n,n,n,n
Cc1c(Cl)cccc1NS(=O)(=O)c1ccc2[nH]cc(C(=O)NC3CCCC3)c(=O)c2c1,14µM,u,x,n,n
CCOc1ccc(NC(=O)CN(C)C(=O)CSCc2c(C)noc2C)cc1OCC,x,x,x,x,n
COc1ccc(S(=O)(=O)Nc2cc3c(cc2NCc2ccccc2)n(C)c(=O)n3C)cc1OC,n,u,x,u,n
CCCc1cc(=O)[nH]c(Nc2ccccc2O)n1,n,n,x,n,u
Cc1ccc(N2C(=O)c3cccc4c(N)ccc(c34)C2=O)c2cccnc12,n,u,n,n,25µM
O=C(NC1CC(=O)N(c2cccc(F)c2)C1)c1cccs1 (centres undefined),n,n,x,n,n
CC(Sc1nnc(C2CC2)n1C)C(=O)Nc1ccc2c(c1)CCC2 (centres undefined),x,x,x,x,n
N#C/C(=C\c1ccc(N2CCOCC2)o1)C(=O)NCC1CCCO1 (centres undefined),n,n,n,n,u
COCCn1c2nc(=O)n(-c3ccccc3)c(=O)c-2nc2ccccc21,x,x,x,x,28.2µM
COc1ccccc1N(CC(=O)N1CCOCC1)S(C)(=O)=O,x,x,n,x,n
CCC1=Nc2cc(C(=O)NCC3CCCO3)ccc2Sc2ccc(Br)cc21 (centres undefined),4µM,u,n,u,n
SMILES,Tau FP inhib,Tau fluor cs,FBPA coupling cs,Tau fibril ThT,USP1-UAF1 inh
NS(=O)(=O)c1ccc(Nc2nc(-c3ccc(O)cc3)cs2)cc1,n,u,n,13µM,n
COc1cc2cccc(OC)c(=O)c2c(O)c1OC,n,n,n,u,n
N#C/C(=C\c1ccc([N+](=O)[O-])o1)c1nc2ccccc2[nH]1,u,11.2µM[quencher],n,7.08µM,n
N#CC1=C(S)N=C(N)C(c2nc(-c3ccccc3)cs2)C12CCCCC2 (centres undefined),u,n,n,u,n
Cc1cc2cc(CNS(=O)(=O)N(C)C)ccc2[nH]1,n,n,-35.8,u,n
Cc1cccc(CN2CCC(n3nccc3NC(=O)CCCc3ccccc3)CC2)c1,x,x,x,x,n
CC(C)n1cc(/C=C/c2cc[n+](C)cc2)c2ccccc21,x,x,-33,x,32µM
O=C(Nc1ccc2c(c1)N(Cc1ccccc1)C(=O)c1ccccc1S2)NC1CC1,22µM,u,n,n,n
O=C(Nc1ccc(Cl)c(Cl)c1)Nc1nc(-c2ccccc2)cs1,18µM,u,n,n,n
CC(=O)c1cccc(NC(=O)Nc2csc3c2CCCC3)c1,u,11µM[quencher],n,u,n
N#CC1=C2SCC(O)(c3ccccc3)N2C(=O)CC1c1ccccc1F (centres undefined),n,n,n,u,n
CC1=C(C(=O)Nc2ccc(F)cc2F)C2(CCCCCC2)OC1=O,n,n,x,n,n
O=C(Nc1ccc(F)cc1)Nc1ccc(N2CCCC2)c(S(=O)(=O)Nc2ccccc2Cl)c1,u,2.8µM[quencher],n,n,n
CC1(C)CC2(CC(c3ccccc3F)c3ccc(O)c(O)c3O2)NC(=S)N1 (centres undefined),u,u,n,22.4µM,n
COC(=O)CCc1sc(NC2CCCCC2)nc1-c1ccc(OC)cc1,n,n,n,u,n
COc1ccc(-c2nc(NC(C)=O)sc2-c2ccc(OC)cc2)cc1,n,u,-52,n,n
CCOc1cc(C2NC(=O)c3c(sc4c3CCN(C)C4)N2)ccc1OC(=O)c1ccc(F)cc1 (centres undefined),n,n,x,u,n
C(=N\Nc1nc2ccccc2[nH]1)/c1ccccn1,n,n,n,u,n
CCCCn1c(NC(=O)c2ccco2)c(S(=O)(=O)c2ccc(C)cc2)c2nc3ccccc3nc21,u,u,n,16µM,u
O=C(O)c1ccccc1Nc1ccccc1C(=O)O,n,n,n,n,n
CCc1cc(SC#N)cc(CC)c1NC(=O)CCl,7.08µM,n,n,3.55µM,n
COc1cc(/C=C(\C#N)c2nc3c(s2)CCCC3)ccc1O,n,14µM[quencher],n,11µM,x
COc1ccc(-c2csc(Nc3ccc(S(N)(=O)=O)cc3)n2)cc1,u,13µM[quencher],n,u,n
O=C(NCc1ccc(F)cc1)C1CCN(S(=O)(=O)c2cccc3nonc23)CC1,x,x,n,x,n
Cc1cccc(-c2nnn3c2nc(NCc2ccc4c(c2)OCO4)c2ccccc23)c1,n,n,x,n,n
SMILES,Tau FP inhib,Tau fluor cs,FBPA coupling cs,Tau fibril ThT,USP1-UAF1 inh
Cc1ccc(NC2=C/C(=N/S(=O)(=O)c3cccs3)c3ccccc3C2=O)cc1,n,8.91µM[quencher],-42.1,u,u
CC(N)(C(=O)O)c1ccc(S(=O)(=O)O)cc1 (centres undefined),n,n,x,n,x
COc1cc(NS(C)(=O)=O)ccc1Nc1c2ccccc2nc2ccccc12,n,u,x,14µM,n
O=C(Nc1ccccc1)Nc1nc(-c2ccccc2)cs1,u,n,n,n,n
N#CC1=C(S)N=C(N)C(c2nc(-c3ccccc3)cs2)C12CCCC2 (centres undefined),u,u,n,28µM,n
O=C1/C(=C/c2ccco2)SC(=S)N1CC1CCCO1 (centres undefined),u,u,n,20µM,n
O=C(Nc1ccc(F)cc1)Nc1csc2c1CCCC2,n,7.1µM[quencher],x,u,n
